Assay [1] in a line: ACEA_ER_80hr: ACEA Biosciences xCELLigence Real-Time Cell Analysis on Estrogen Receptor Agonism for Proliferation (AID 2282667; active = hit-call score of the fitted dose curve at least 0.9, where 1 is the maximum). The settings on record: T47D proliferation, impedance (xCELLigence), 80 h. In a few lines:
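T47D human breast cells were seeded on electrode plates, monitored overnight, then exposed continuously to compounds in eight-point 1:4 dilutions from 100 uM (max 0.5% DMSO). Impedance-based growth was read at 80 h, fitted upward relative to DMSO.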

The nature of assay [2]: ATG_CRE_CIS: Attagene CIS-FACTORIAL HepG2 Assay for human cAMP Responsive Element (CRE) binding protein 3 (AID 2282926). As to conditions: HepG2 CRE cis-reporter, Attagene multiplexed mRNA; actives raise or lower the signal. The procedure, abridged: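 Capillary electrophoresis of 6-FAM-labelled, HpaI-digested PCR products quantified reporter transcripts. These came from HepG2 transiently transfected with cis-element reporters and exposed to test chemicals for 24 hours, with DMSO defining baseline activity.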

In assay [3] the target is CCAAT/enhancer-binding protein beta (Homo sapiens) (UniProt P17676). Put plainly: ATG_C_EBP_CIS: Attagene CIS-FACTORIAL HepG2 Assay for human CCAAT/Enhancer Binding Protein (C/EBP) beta (AID 2282927). As to conditions: HepG2 Attagene cis-factorial transcription factor reporter; actives raise or lower the signal. In a few lines: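 HepG2 transiently transfected with multiplexed reporter units under cis-regulatory promoters reporting endogenous C/EBPb activity. After 24 h exposure, reporter mRNA assayed by RT-PCR, fluorescent labelling, HpaI digestion and capillary electrophoresis; bidirectional fitting versus DMSO.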
Chain of CCAAT/enhancer-binding protein beta (Homo sapiens) (P17676 whole entry, looked up): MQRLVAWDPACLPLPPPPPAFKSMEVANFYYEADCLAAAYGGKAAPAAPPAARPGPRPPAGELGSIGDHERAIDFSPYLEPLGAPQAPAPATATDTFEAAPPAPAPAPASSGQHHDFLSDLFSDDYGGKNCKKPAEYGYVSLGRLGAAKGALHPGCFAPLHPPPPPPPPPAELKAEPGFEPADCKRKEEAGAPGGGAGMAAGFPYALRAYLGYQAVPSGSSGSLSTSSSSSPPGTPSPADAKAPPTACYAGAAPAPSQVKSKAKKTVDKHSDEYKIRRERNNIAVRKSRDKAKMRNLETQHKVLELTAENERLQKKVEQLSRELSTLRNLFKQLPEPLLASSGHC

Assay [4] in a line: ATG_CMV_CIS: Attagene CIS-FACTORIAL HepG2 Assay for human CMV (Internal Marker) (AID 2282928).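 Also: endpoint acts as a background internal control marker rather than a target.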 The settings on record: HepG2 CMV promoter reporter, transcription factor profiling; actives raise or lower the signal. The procedure, abridged:
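Reporter transcripts from transfected HepG2 cells are isolated after 24 h of chemical dosing, reverse-transcribed and amplified. Fragments labeled with 6-FAM are cut with HpaI and quantified by capillary electrophoresis; DMSO defines baseline.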

A short description of assay [5]: ATG_DR4_LXR_CIS: Attagene CIS-FACTORIAL HepG2 Assay for human Liver X Receptor (LXR), DR4 submotif (AID 2282929). The settings on record: HepG2 Attagene DR4 cis-reporter, mRNA transcription; actives raise or lower the signal. In a few lines: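 HepG2 cells were transiently transfected with multiple cis-regulated reporter units and dosed for 24 hours. The DR4 reporter mRNA was quantified by RT-PCR, 6-FAM labelling and capillary electrophoresis. Bidirectional fits used DMSO as baseline.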

For assay [6], the target named is Aryl hydrocarbon receptor (Homo sapiens) (UniProt P35869). Put plainly: ATG_Ahr_CIS: Attagene CIS-FACTORIAL HepG2 Assay for human Aryl Hydrocarbon Receptor (Ahr) (AID 2282930). The settings on record: HepG2 AhR cis-factorial reporter transcription; actives raise or lower the signal. The procedure, abridged:
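HepG2 cells transiently transfected with cis-element-driven multiplexed reporter units; endogenous AhR activity read as reporter mRNA 24 h after dosing, via RT-PCR, 6-FAM labelling, HpaI digestion and capillary electrophoresis. Bidirectional fit relative to DMSO.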

Assay [7] in a line: ATG_AP_1_CIS: Attagene CIS-FACTORIAL HepG2 Assay for human Activator Protein 1 (AP-1) (AID 2282931). As to conditions: HepG2 Attagene cis-factorial AP-1 reporter mRNA; actives raise or lower the signal. The procedure, abridged: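 HepG2 cells transiently transfected with cis-element-driven reporter transcription units, dosed for 24 hours. Reporter mRNA measured by RT-PCR, 6-FAM labelling, HpaI digestion and capillary electrophoresis. Bidirectional fitting against DMSO baseline.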

Assay [8] can be described thus: ATG_AP_2_CIS: Attagene CIS-FACTORIAL HepG2 Assay for human Activator Protein 2 (AP-2) (AID 2282932). As to conditions: HepG2 AP-2 cis-reporter, Attagene transcription factor profiling; actives raise or lower the signal. The procedure, abridged: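 Read-out: fluorescent reporter mRNA via RT-PCR and capillary electrophoresis, 24 h post-dose in transiently transfected HepG2. Endogenous factors drive cis-promoter reporters; gain or loss of signal fitted bidirectionally against DMSO.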

The nature of assay [9]: ATG_BRE_CIS: Attagene CIS-FACTORIAL HepG2 Assay for human Bone Morphogenetic Protein (BMP) Response Element (BRE) (AID 2282933). The settings on record: HepG2 BMP response element reporter, Attagene transcription factor profiling; actives raise or lower the signal. In a few lines: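 Multiplexed cis-reporter assay, HepG2, 24 h exposure. mRNA from reporter units quantified via RT-PCR/CE; DMSO baseline; bidirectional curve fit.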

For assay [10], the target named is Retinoic acid receptor alpha (Homo sapiens) (UniProt P10276). Put plainly: ATG_DR5_RAR_CIS: Attagene CIS-FACTORIAL HepG2 Assay for human Retinoic Acid Receptor Alpha (RARE), DR5 submotif (AID 2282934).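 As to AC50: reporter responds to endogenous RAR alpha beta and gamma in HepG2 not RARA alone.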 As to conditions: HepG2 Attagene cis-factorial RARE DR5 reporter, mRNA; actives raise or lower the signal. In a few lines:
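HepG2 cells transiently transfected with multiplexed reporter units; DR5 cis-element drives reporter through endogenous transcription factors. After 24 h dosing, reporter mRNA quantified by RT-PCR, fluorescent labeling, HpaI digestion and capillary electrophoresis; bidirectional fitting versus DMSO.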

Assay [11] concerns the target Transcription factor E2F1 (Homo sapiens) (UniProt Q01094). The experiment in a line: ATG_E2F_CIS: Attagene CIS-FACTORIAL HepG2 Assay for human E2F Transcription Factor 1 (AID 2282935). The settings on record: HepG2 Attagene cis-reporter, E2F reporter RNA transcripts; actives raise or lower the signal. In a few lines:
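Transient MRTU transfection of HepG2; 24 h compound exposure; RNA → oligo(dT) RT → PCR → FAM label → HpaI cut → CE fluorescence. Gain/loss of signal fit against DMSO.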

The nature of assay [12]: ATG_E_Box_CIS: Attagene CIS-FACTORIAL HepG2 Assay for human Enhancer Box (E-box) (AID 2282936). As to conditions: HepG2 E-box cis-reporter transcription, actives raise or lower the signal. The procedure, abridged: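 Transiently transfected HepG2, endogenous TF-driven reporters, 24 h dosing. Readout: RT-PCR plus capillary electrophoresis of fluorescent reporter fragments. Gain or loss of signal fitted bidirectionally against DMSO baseline.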

Assay [13] is described as follows: ATG_M_61_CIS: Attagene CIS-FACTORIAL HepG2 Assay for M61 Transcription Factor (Internal Marker) (AID 2282937). As to conditions: HepG2 Attagene CIS-FACTORIAL M61 internal marker reporter; actives raise or lower the signal. In a few lines: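 HepG2 cells transiently transfected with multiplexed cis-promoter reporter units reporting endogenous transcription factor activity, measured 24 h after dosing. Reporter mRNA quantified by RT-PCR and capillary electrophoresis; bidirectional fit against DMSO baseline.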

A short description of assay [14]: ATG_EGR_CIS: Attagene CIS-FACTORIAL HepG2 Assay for human Early Growth Response 1 (EGR1) (AID 2282938). As to conditions: HepG2 Attagene CIS-FACTORIAL EGR reporter mRNA; actives raise or lower the signal. In a few lines: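 HepG2 cells transiently transfected with cis-element-driven multiplexed reporter units, dosed for 24 h. EGR1-element reporter mRNA quantified by RT-PCR, 6-FAM labelling, HpaI digestion and capillary electrophoresis; bidirectional fit versus DMSO.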

A short description of assay [15]: ATG_M_19_CIS: Attagene CIS-FACTORIAL HepG2 Assay for M19 Transcription Factor (Internal Marker) (AID 2282939). The settings on record: HepG2 Attagene CIS-FACTORIAL M19 internal marker reporter; actives raise or lower the signal. In a few lines: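 Signals come from fluorescence of labelled reporter-specific PCR fragments resolved by capillary electrophoresis, following 24 h treatment of HepG2 cells transfected with cis-promoter reporter units; activity was fitted in both directions relative to DMSO.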

Assay [16] in a line: ATG_ERE_CIS: Attagene CIS-FACTORIAL HepG2 Assay for Estrogen Response Element (ERE) (AID 2282940). As to conditions: HepG2 ERE cis-reporter, Attagene RNA transcript; actives raise or lower the signal. In a few lines:
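Fluorescence of capillary-separated, FAM-labelled reporter cDNA fragments indicates reporter mRNA levels in HepG2 cells exposed to chemicals for 24 h. Transient transfection with cis-regulated units; data fitted in both directions against DMSO.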

Assay [17] can be described thus: ATG_Ets_CIS: Attagene CIS-FACTORIAL HepG2 Assay for human Erythroblast Transformation Specific (ETS) (AID 2282941). The settings on record: HepG2 ETS cis-reporter transcription, actives raise or lower the signal. The procedure, abridged: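 Bidirectional fit versus DMSO of reporter mRNA signal, detected by RT-PCR and capillary electrophoresis in HepG2 cells transiently transfected with cis-element reporters and dosed 24 h.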

Assay [18] has as its target Hepatocyte nuclear factor 3-beta (Homo sapiens) (UniProt Q9Y261). The experiment in a line: ATG_FoxA2_CIS: Attagene CIS-FACTORIAL HepG2 Assay for human Forkhead box A2 (FOXA2) (AID 2282942). The settings on record: HepG2 cis-reporter transcription factor activity, 24 h; actives raise or lower the signal. The procedure, abridged: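 HepG2 transiently transfected with a multiplexed cis-promoter reporter library read endogenous FOXA2 activity. After 24 h compound exposure, reporter mRNA was quantified by RT-PCR, HpaI digestion and capillary electrophoresis. Bidirectional fit against DMSO.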

Assay [19] is described as follows: ATG_FoxO_CIS: Attagene CIS-FACTORIAL HepG2 Assay for human Forkhead box O (FoxO) (AID 2282943). As to conditions: HepG2 Attagene cis-reporter, FoxO element, mRNA; actives raise or lower the signal. The procedure, abridged:
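HepG2 cells transiently transfected with cis-element-driven reporter units report endogenous FoxO activity. After 24 h chemical exposure, reporter mRNA quantified by RT-PCR, fluorescent labeling, HpaI digestion and capillary electrophoresis; bidirectional fit versus DMSO.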

Assay [20] can be described thus: ATG_GATA_CIS: Attagene CIS-FACTORIAL HepG2 Assay for human GATA Binding Protein (AID 2282944). As to conditions: HepG2 GATA cis-element reporter, Attagene multiplex mRNA; actives raise or lower the signal. The procedure, abridged: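 After transfecting HepG2 cells with multiple cis-regulated reporter units, chemicals are dosed for 24 h; isolated RNA undergoes RT-PCR and fluorescent labeling before capillary electrophoresis, with activity expressed against DMSO.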

Inconclusive results are not listed. The source made the active and inactive calls. The calls were made as follows, unless noted: active = hit-call score of the fitted dose curve at least 0.9, where 1 is the maximum; inactive = score below 0.9.

Chain of Aryl hydrocarbon receptor (Homo sapiens) (P35869 whole entry, looked up): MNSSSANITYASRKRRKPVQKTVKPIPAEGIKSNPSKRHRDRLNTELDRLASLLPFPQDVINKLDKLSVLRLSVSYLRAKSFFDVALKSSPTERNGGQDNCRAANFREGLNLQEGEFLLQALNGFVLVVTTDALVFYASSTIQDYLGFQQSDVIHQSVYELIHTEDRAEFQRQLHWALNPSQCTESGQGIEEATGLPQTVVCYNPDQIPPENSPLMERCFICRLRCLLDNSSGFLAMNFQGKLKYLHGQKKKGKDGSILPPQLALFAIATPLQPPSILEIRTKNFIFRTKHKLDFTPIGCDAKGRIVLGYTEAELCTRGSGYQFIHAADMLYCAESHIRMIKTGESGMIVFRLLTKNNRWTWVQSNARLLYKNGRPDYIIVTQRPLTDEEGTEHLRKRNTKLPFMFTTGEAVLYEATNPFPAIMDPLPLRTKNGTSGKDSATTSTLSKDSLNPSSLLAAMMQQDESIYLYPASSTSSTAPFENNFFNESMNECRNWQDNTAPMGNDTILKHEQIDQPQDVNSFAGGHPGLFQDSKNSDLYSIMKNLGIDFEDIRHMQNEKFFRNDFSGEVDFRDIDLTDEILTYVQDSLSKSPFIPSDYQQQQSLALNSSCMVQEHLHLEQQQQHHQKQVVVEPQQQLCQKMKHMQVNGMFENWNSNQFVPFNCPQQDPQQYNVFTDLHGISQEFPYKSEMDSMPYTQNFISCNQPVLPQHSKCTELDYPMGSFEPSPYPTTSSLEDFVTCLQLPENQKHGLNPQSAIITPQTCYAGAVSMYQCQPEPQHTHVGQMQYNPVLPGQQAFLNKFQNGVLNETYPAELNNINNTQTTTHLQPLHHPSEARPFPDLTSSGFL
Chain of Transcription factor E2F1 (Homo sapiens) (Q01094 whole entry, looked up): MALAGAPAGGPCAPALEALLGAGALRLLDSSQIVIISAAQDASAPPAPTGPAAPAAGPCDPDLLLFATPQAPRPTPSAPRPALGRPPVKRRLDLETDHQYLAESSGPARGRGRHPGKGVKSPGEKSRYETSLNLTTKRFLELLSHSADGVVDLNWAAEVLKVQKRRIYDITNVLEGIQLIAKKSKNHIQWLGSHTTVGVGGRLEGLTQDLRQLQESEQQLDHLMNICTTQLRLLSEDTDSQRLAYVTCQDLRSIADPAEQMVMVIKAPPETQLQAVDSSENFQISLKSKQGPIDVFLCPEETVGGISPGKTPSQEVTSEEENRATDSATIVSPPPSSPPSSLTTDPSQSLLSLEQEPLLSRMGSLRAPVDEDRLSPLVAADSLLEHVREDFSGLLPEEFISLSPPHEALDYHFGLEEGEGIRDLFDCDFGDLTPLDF
Chain of Hepatocyte nuclear factor 3-beta (Homo sapiens) (Q9Y261 whole entry, looked up): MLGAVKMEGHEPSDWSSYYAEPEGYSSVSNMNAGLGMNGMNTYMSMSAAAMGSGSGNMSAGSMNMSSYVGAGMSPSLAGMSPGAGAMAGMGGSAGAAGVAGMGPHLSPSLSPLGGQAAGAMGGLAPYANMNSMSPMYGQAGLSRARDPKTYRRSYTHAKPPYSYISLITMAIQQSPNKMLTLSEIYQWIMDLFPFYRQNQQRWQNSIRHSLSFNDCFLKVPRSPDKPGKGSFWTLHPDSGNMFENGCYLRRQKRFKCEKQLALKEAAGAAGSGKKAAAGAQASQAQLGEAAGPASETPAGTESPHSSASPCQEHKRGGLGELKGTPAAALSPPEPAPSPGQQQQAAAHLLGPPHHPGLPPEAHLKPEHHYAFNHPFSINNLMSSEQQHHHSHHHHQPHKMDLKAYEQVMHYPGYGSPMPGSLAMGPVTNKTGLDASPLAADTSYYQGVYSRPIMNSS
Chain of Retinoic acid receptor alpha (Homo sapiens) (P10276 whole entry, looked up): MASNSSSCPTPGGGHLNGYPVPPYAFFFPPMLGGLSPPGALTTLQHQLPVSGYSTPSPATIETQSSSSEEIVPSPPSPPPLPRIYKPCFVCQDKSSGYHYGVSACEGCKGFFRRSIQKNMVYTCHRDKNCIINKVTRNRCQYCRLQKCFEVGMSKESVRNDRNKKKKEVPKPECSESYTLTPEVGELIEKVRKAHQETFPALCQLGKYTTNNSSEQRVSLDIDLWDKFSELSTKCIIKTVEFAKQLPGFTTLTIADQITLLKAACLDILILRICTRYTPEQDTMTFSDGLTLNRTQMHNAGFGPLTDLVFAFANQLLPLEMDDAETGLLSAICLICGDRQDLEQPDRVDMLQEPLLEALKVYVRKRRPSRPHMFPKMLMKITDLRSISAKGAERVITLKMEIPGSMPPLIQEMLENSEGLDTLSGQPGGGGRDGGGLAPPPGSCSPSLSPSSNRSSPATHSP

`CN(C(=O)C(F)(F)C(F)(F)C(F)(F)F)[Si](C)(C)C`: the outcome in assay [1], in [2], in [3], in [4], in assay [5] and in assay [6] was inactive. Further, the call in assay [7], in assay [8], in assay [9], in [10], in [11] and in assay [12] was inactive. In addition, the compound was classed as inactive in [13], in assay [14], in assay [15], in assay [16], in assay [17] and in assay [18]. The result in assay [19] and in [20] was inactive.
In the case of `Cc1cccc(C)n1`, the compound was classed as inactive in assay [1], in assay [2], in [3], in assay [4], in [5] and in assay [6]. Also, the call in assay [7], in assay [9], in [10], in assay [11], in assay [12] and in assay [13] was inactive. Also, the compound was classed as inactive in assay [14], in assay [15], in assay [16], in assay [17], in [18] and in [19]. Besides, the compound was classed as inactive in assay [20].
With `Cc1ccc2c(c1)OCC(=O)CO2`, the outcome in assay [1], in [2], in assay [3], in assay [4], in [5] and in assay [6] was inactive. Moreover, the outcome in assay [7], in [8], in assay [9], in assay [10], in assay [11] and in assay [12] was inactive. Also, the compound was called inactive in assay [14], in assay [15], in assay [16], in assay [17], in assay [18] and in assay [19]. Moreover, the compound was classed as inactive in assay [20].
As for `CC1=CC2C3C=CC(C3)C2C1C` (centres undefined), the compound was called inactive in assay [1], in assay [2], in assay [4], in assay [5], in assay [6] and in assay [7]. For the same compound, the outcome in assay [9], in [10], in assay [12], in assay [13], in assay [14] and in assay [15] was inactive. In addition, the compound was called inactive in [16], in assay [17], in assay [18], in [19] and in assay [20]. The values for the AC50 in assay [3] and in [11] were 100 µM (active) and 29.9 µM (active), respectively.
Take `COCCOCCC[Si](C)(O[Si](C)(C)C)O[Si](C)(C)C`: the AC50 in assay [1] is 437 nM (active); in assay [5], 54.1 µM (active); in assay [7], 1.53 µM (active); in [8] it was 60.1 µM (active); in assay [9], 9.13 µM (active); in assay [10], 8.84 µM (active). Besides, the result in assay [2], in assay [3], in assay [4], in assay [6], in [11] and in assay [12] was inactive. In addition, the compound was classed as inactive in assay [13], in assay [14], in [15], in assay [16], in assay [18] and in [19]. Also, the compound was classed as inactive in [20].
Consider `Nc1c(Br)cc([N+](=O)[O-])cc1Br`, for which the outcome in [1], in assay [2], in [3], in [4], in [5] and in assay [6] was inactive. The compound was classed as inactive in assay [7], in assay [8], in assay [9], in [10], in assay [11] and in [12]. In addition, the compound was called inactive in assay [14], in [15], in assay [17], in [18], in assay [19] and in assay [20].
On to `O=C=NCc1cccc(CN=C=O)c1`, for which the call in [1], in [2], in [3], in assay [4], in assay [5] and in [6] was inactive. In addition, the outcome in [7], in [8], in assay [9], in assay [10], in [11] and in assay [12] was inactive. For the same compound, the call in assay [13], in [14], in [15], in [16], in assay [17] and in assay [18] was inactive. Further, the call in [19] and in assay [20] was inactive.

Values taken from PubChem BioAssay (EPA / NIEHS).
